“And” between values parts separate entries of the source, which are not always exact repeats. Equal values may be shown once. Inconclusive results are not listed. The source made the active and inactive calls. Calls come from the whole dose curve. Starred links: 1 amine or outer side, 2 acyl side, 3 side chain; linkers in the order of their positions; H or OH if unused. Positions of bridges follow the written chain, without caps; N, C: chain ends. Non-standard residues stand in square brackets, D forms with d. Residues, ends and D or L forms follow the SMILES beside them. ξ: configuration not given here. *: point of attachment. ΔAla(3-NHCONH2) = NC(=O)NC=C(N)C(=O)O; X1 = NC1=NCCC(C(N[*:1])C(=O)[*:2])N1; ξβ3hOrn = NCCCC(N)CC(=O)*; Dap = NC[CH](N)C(=O)O

The nature of assay [1]: Primary qHTS for Huh7 cytotoxicity: counterscreen for inhibitors of MERS-S pseudotyped particle cell entry (AID 1479147). For activity change, negative = cytotoxicity: % is set by controls: 0 for no effect and ±100 for the full control effect.
A short description of assay [2]: Primary qHTS for inhibitors of MERS-S pseudo-typed particle cell entry (AID 1479149; note: nearly all actives have a fitted effect of over 60% in size; for activity change, negative = inhibition: % is set by controls: 0 for no effect and ±100 for the full control effect). (In general: In qHTS, concentration-response curves come from the screen itself.)
The nature of assay [3]: Primary qHTS for Vero E6 cytotoxicity: counterscreen for inhibitors of SARS-S pseudo-typed particle cell entry (AID 1479150). For activity change, negative = cytotoxicity: % is set by controls: 0 for no effect and ±100 for the full control effect.
Assay [4] is described as follows: Cytotoxicity counterscreen for inhibitors of SARS-CoV-2 cell entry (AID 1645845). For activity change, negative = cytotoxicity: % is set by controls: 0 for no effect and ±100 for the full control effect. Note: nearly all actives have a fitted effect of over 50% in size. In short, it runs like this:
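48 h compound treatment (after 1 h preincubation), HEK293-ACE2 cells, 37 C/5% CO2; ATP luminescence endpoint; normalized to cell wells and media blanks.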
For orientation: The purpose of a counterscreen is to sort out artefacts and off-target activity.

A short description of assay [5]: Primary qHTS to identify inhibitors of SARS-CoV-2 cell entry (AID 1645846). Note: nearly all actives have a fitted effect of over 45% in size. The following applies: activity change, negative = inhibition: at 57.1 µM (top of the series) unless noted. The procedure, abridged:
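Entry measured by luciferase signal 48 h after adding SARS-CoV-2-S pseudotyped MLV particles to HEK293-ACE2 cells preincubated 1 h with compounds. Normalisation: bald particles and spike particles.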

Consider `NNCCc1ccccc1`, for which the Potency result in assay [1], in assay [2], in assay [3], in assay [4] and in assay [5] was “inactive” throughout.
For `Cc1ccccc1C(=O)Nc1ccc(C(=O)N2CCCC(O)c3cc(Cl)ccc32)c(C)c1` (stereo not given), the Potency entry in assay [1], in assay [2], in assay [3] and in assay [4] was “inactive” in each case. In assay [5], the activity change, negative = inhibition was -8.91%.
In the case of `CC[N+](C)(C)c1cccc(O)c1`, the Potency entry in assay [1], in assay [2], in assay [3], in assay [4] and in assay [5] was “inactive” each time.
For `CCC1C(=O)OCC1Cc1cncn1C` (stereo not given), the Potency entry in assay [1], in assay [2], in assay [3] and in assay [4] was “inactive” each time. The activity change, negative = inhibition in assay [5] worked out at 2.21%.
For the molecule `NC(=O)c1cn(Cc2c(F)cccc2F)nn1`, the Potency result in assay [1], in assay [2], in assay [3], in assay [4] and in assay [5] was “inactive” throughout.
Consider `O=C(c1ccccc1)c1ccc2n1CCC2C(=O)O` (stereo not given), for which the Potency result in assay [1], in assay [2], in assay [3], in assay [4] and in assay [5] was “inactive” each time.
With `NCCCC(N)CC(=O)NCC1NC(=O)C(CO)NC(=O)C(N)CNC(=O)C(C2CCN=C(N)N2)NC(=O)C(=CNC(N)=O)NC1=O` (stereo not drawn) (H-[Dap]S[Dap](ξβ3hOrn)[ΔAla(3-NHCONH2)][X1]; lactam 1-C; configuration not given here), in assay [1], the activity change, negative = cytotoxicity was 3.81% [at 0.573 µM] (inactive). In addition, the outcome in assay [2] is “inactive [at 0.573 µM]”; in assay [3], “inactive [at 0.573 µM]”; in assay [4] it was “inactive [at 0.702 µM]”. In assay [5], the activity change, negative = inhibition was found to be 3.17% [at 0.702 µM].
Regarding `Cc1ccnc2c1NC(=O)c1cccnc1N2C1CC1`, the Potency result in assay [1], in assay [2], in assay [3] and in assay [4] was “inactive” throughout. The activity change, negative = inhibition in assay [5] is -19.4%.
Regarding `Cc1ccc(C(=O)c2cc(O)c(O)c([N+](=O)[O-])c2)cc1`, the Potency result in assay [1], in assay [2], in assay [3] and in assay [4] was “inactive” throughout. Further, the activity change, negative = inhibition in assay [5] is -19.3%.
For `CC(C)NCC(O)COc1ccc(CCOCC2CC2)cc1` (stereo not given), the Potency result in assay [1], in assay [2], in assay [3] and in assay [4] was “inactive” each time. In assay [5], the activity change, negative = inhibition was -14.6% and -1.57%.
`NS(=O)(=O)Cc1noc2ccccc12`: the Potency result in assay [1], in assay [2], in assay [3], in assay [4] and in assay [5] was “inactive” in each case.
In the case of `NC(=O)C(c1ccccc1)(c1ccccc1)[C@@H]1CCN(CCc2ccc3c(c2)CCO3)C1`, the Potency entry in assay [1], in assay [2], in assay [3] and in assay [4] was “inactive” each time. In addition, the activity change, negative = inhibition in assay [5] is -1.98%.
Consider `CCCC(=O)Nc1ccc(OCC(O)CNC(C)C)c(C(C)=O)c1` (stereo not given), for which the Potency entry in assay [1], in assay [2], in assay [3] and in assay [4] was “inactive” each time. Further, the activity change, negative = inhibition in assay [5] is 4.12%.
As to `CO/N=C(\C(=O)N[C@@H]1C(=O)N2C(C(=O)O)=C(CSc3nc(=O)c(O)nn3C)CS[C@H]12)c1csc(N)n1`, the Potency entry in assay [1], in assay [2], in assay [3], in assay [4] and in assay [5] was “inactive” in each case.
As for `NCCCC(O)(P(=O)(O)O)P(=O)(O)O`, the Potency entry in assay [1], in assay [2], in assay [3] and in assay [4] was “inactive” throughout. For the same molecule, in assay [5], the activity change, negative = inhibition is -4.6% and -17.5%.
Turning to `CC(=O)Nc1nnc(S(N)(=O)=O)s1`, the Potency result in assay [1], in assay [2], in assay [3] and in assay [4] was “inactive” in each case. Also, the activity change, negative = inhibition in assay [5] is 1.7%.
Consider `O=C(O)CCCc1ccccc1`, for which the Potency result in assay [1], in assay [2], in assay [3], in assay [4] and in assay [5] was “inactive” in each case.
In the case of `CCCCOCCOCCOCc1cc2c(cc1CCC)OCO2`, the Potency result in assay [1], in assay [2], in assay [3] and in assay [4] was “inactive” each time. The activity change, negative = inhibition in assay [5] was -2.81%.
In the case of `O=C1[C@H](CC[C@H](O)c2ccc(F)cc2)[C@@H](c2ccc(O)cc2)N1c1ccc(F)cc1`, the Potency result in assay [1], in assay [2], in assay [3] and in assay [4] was “inactive” throughout. The activity change, negative = inhibition in assay [5] was 1.63% and -17.2%.
Consider `CO/N=C1\CN(c2nc3c(cc2F)c(=O)c(C(=O)O)cn3C2CC2)CC1CN` (stereo not given), for which the Potency result in assay [1], in assay [2], in assay [3] and in assay [4] was “inactive” in each case. Also, the activity change, negative = inhibition in assay [5] was -12.6%.
As for `CN(C)c1ccc(O)c2c1C[C@H]1C[C@H]3[C@H](N(C)C)C(=O)C(C(N)=O)=C(O)[C@@]3(O)C(=O)C1=C2O`, the Potency entry in assay [1], in assay [2], in assay [3] and in assay [4] was “inactive” each time. The activity change, negative = inhibition in assay [5] was -8.61%.
On to `CC/C=C(\C(=O)N[C@@H]1C(=O)N2C(C(=O)OCOC(=O)C(C)(C)C)=C(COC(N)=O)CS[C@H]12)c1csc(N)n1`, for which the Potency entry in assay [1], in assay [2], in assay [3] and in assay [4] was “inactive” throughout. The activity change, negative = inhibition in assay [5] was -26.6%.
For `Clc1ccc(C(c2ccccc2Cl)C(Cl)Cl)cc1` (stereo not given), the Potency entry in assay [1], in assay [2], in assay [3] and in assay [4] was “inactive” each time. Also, in assay [5], the activity change, negative = inhibition was -40.6%.
Regarding `CNS(=O)(=O)Cc1ccc2[nH]cc(CCN(C)C)c2c1`, the Potency result in assay [1], in assay [2], in assay [3], in assay [4] and in assay [5] was “inactive” in each case.
With `O=C1CCC(N2C(=O)c3ccccc3C2=O)C(=O)N1` (stereo not given), the Potency entry in assay [1], in assay [2], in assay [3] and in assay [4] was “inactive” in each case. Further, the activity change, negative = inhibition in assay [5] is -0.562% and -0.309%.
For `O=C(O)P(=O)(O)O`, the Potency result in assay [1], in assay [2], in assay [3], in assay [4] and in assay [5] was “inactive” each time.
Regarding `COc1ccccc1OCC(O)COC(N)=O` (stereo not given), the Potency entry in assay [1], in assay [2], in assay [3], in assay [4] and in assay [5] was “inactive” throughout.
Regarding `C[C@H]1[C@H](NC(=O)/C(=N/OC(C)(C)C(=O)O)c2csc(N)n2)C(=O)N1S(=O)(=O)O` (stereo in doubt), the Potency result in assay [1], in assay [2], in assay [3], in assay [4] and in assay [5] was “inactive” throughout.
Turning to `NC[C@H](O)c1ccc(O)c(O)c1`, the Potency entry in assay [1], in assay [2], in assay [3] and in assay [4] was “inactive” throughout. For the same molecule, in assay [5], the activity change, negative = inhibition is 4.91% and -20.6%.

The values are drawn from PubChem BioAssay (NCATS).
